GPR151 ag – activators of human GPR151, primary screen, cell-based, PathHunter beta-arrestin, luminescence | activation, % at 11.2 µM | AID 1508602, 2020 | PathHunter beta-arrestin GPR151 cells | 650,000 tested, 1% active; in the data active = activation above about 4.9%;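 also: 0% = median of compound wells and 100% = cells with positive control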
FBW7 act – FBW7 E3 ligase activators, primary screen, biochemical, AlphaScreen, human; 650,000 tested, 0.13% active; normalized activity (activation), % at 26.1 µM; F-box/WD repeat-containing protein 7 (Homo sapiens), Q969H0; AlphaScreen FBW7–phospho-cyclin E peptide binding, activator screen; in the data active = normalized activity above about 1.9%;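 also: purified mutant Fbw7 with reduced substrate affinity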
Target sequence (Q969H0 whole entry, looked up): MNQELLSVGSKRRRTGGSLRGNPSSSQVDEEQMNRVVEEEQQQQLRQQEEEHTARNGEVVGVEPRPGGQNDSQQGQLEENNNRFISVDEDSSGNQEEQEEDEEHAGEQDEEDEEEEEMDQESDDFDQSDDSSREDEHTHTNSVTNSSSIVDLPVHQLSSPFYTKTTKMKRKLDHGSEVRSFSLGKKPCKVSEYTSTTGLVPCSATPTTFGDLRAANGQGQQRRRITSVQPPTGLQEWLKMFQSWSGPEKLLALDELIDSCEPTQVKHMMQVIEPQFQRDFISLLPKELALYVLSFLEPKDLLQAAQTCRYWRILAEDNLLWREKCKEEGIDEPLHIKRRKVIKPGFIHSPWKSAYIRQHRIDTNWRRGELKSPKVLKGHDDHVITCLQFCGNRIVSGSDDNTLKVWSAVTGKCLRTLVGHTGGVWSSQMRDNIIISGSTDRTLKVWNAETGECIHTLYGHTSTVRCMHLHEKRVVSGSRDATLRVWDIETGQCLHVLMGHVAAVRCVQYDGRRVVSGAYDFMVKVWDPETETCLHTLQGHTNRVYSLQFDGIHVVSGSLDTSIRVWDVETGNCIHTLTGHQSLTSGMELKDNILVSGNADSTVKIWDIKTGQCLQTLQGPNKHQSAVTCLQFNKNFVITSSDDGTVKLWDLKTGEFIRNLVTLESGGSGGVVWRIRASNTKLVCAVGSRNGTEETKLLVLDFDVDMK
MITF inh – MITF inhibitors, primary screen, biochemical, AlphaScreen, human. Microphthalmia-associated transcription factor (Homo sapiens), O75030. AlphaScreen MITF homodimerization, bead proximity signal. inhibition, % at 2.6 µM. 650,000 tested, 0.91% active. AID 1259374, 2018; in the data active = inhibition above about 50%;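 also: 0% = vehicle wells with protein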
TEAD-YAP block – TEAD-YAP interaction inhibition, primary screen, TEAD-YAP interaction inhibitor project, luminescence, HEK-TIYL cells. 640,000 tested, 1.4% active. TEAD-Gal4/YAP UAS-luciferase luminescence. inhibition, % at 9.12 µM. AID 1259422, 2018; in the data active = inhibition above about 32%;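 also: 0% = median of test compound wells and 100% = reference inhibitor wells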
GPR151 confirm – GPR151 activators, triplicate retest, confirmation, cell-based, PathHunter beta-arrestin, luminescence. shares compounds with GPR151 ag. GPR151 PathHunter beta-arrestin cells, 90 min; % of EA-reagent control over plate median. activation, % at 11.2 µM. 6,700 tested, under 10 active. AID 1508609, 2020;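 active = mean percent activation across replicates above the confirmation screen cutoff of 4.91%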
GPR119 counter – GPR119 activators in beta-arrestin cells, counter-screen for GPR151 activator project, cell-based, PathHunter beta-arrestin, luminescence, triplicate; 90 min; 0 = compound-well median, 100 = enzyme-acceptor control; shares compounds with GPR151 ag; activation, % at 11.2 µM; 6,700 tested, 0.3% active;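 active = mean percent activation in the counterscreen above 29.09%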;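 also: counterscreen on off-target GPR119 to flag nonselective hits from the GPR151 activator screen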
* marks the source's active call; other numbers are inactive results; · = no result given; ! = not active in a repeat. Rows were chosen to be rich in hits. Some 3.5% of all compounds tested hit in one or more screens of this group.

SMILES | GPR151 ag | FBW7 act | MITF inh | TEAD-YAP block | GPR151 confirm | GPR119 counter
CCOc1ccc2nc(N3CCC(C(=O)Nc4ccc(OC)cc4)CC3)sc2c1 | 1.7 | -0.1 | 7.6 | 8.6 | · | ·
O=C1NCC(c2ccccc2)C1C(=O)N/N=C/c1ccccc1Cl (stereo unspecified) | -0.2 | 1.6 | 5.9 | 14.0 | · | ·
O=C(CSc1nnnn1-c1ccc(F)cc1F)N1CCOCC1 | 5.5* | 0.3 | 12.4 | -10.9 | 1.5 | 11.9
CCCN1C(=O)c2ccc(C(=O)NC3=NCCS3)cc2C1=O | 9.5* | -0.1 | 1.3 | -11.1 | -0.7 | -3.9
COc1cc([N+](=O)[O-])cc2c1NC(c1ccncc1)C1CC=CC21 (stereo unspecified) | 1.2 | -0.5 | -2.5 | -6.2 | · | ·
CC(C)C[C@@H](NC(=O)OCC1c2ccccc2-c2ccccc21)C(=O)O | 7.8* | -0.1 | -4.6 | · | -0.7 | -5.8
COc1ccc(C(=O)N/C(=C/c2ccccc2)C(=O)NC(C)C(=O)O)cc1 (stereo unspecified) | 8.7* | 0.0 | 11.2 | 3.0 | 0.8 | 10.7
Cc1cccc(C)c1NC(=O)C(C)N1C(=O)c2ccccc2S1(=O)=O (stereo unspecified) | 0.0 | 0.0 | -5.1 | -6.1 | · | ·
CCOC(=O)c1cccc2c3c([nH]c12)C(C(=O)OCC)CCC3 (stereo unspecified) | 5.0* | -0.1 | -9.0 | -4.0 | 0.5 | -5.7
Cc1ccc2c(c1)N(C(=O)Nc1ccc(F)c(Cl)c1)CCO2 | -1.6 | 0.4 | 24.3 | -10.1 | · | ·
COc1ccc(CNC(=O)c2nn3c(C(F)(F)F)cc(-c4ccccc4)nc3c2Cl)cc1 | -0.1 | -0.3 | 15.5 | 3.0 | · | ·
CCCCN1C(=O)C2C(C(=O)Nc3ccc(C)c(Cl)c3)C3C=CC2(O3)C1C(=O)NC1CCCCC1 (stereo unspecified) | 9.6* | 0.0 | -13.3 | -4.6 | 0.3 | 2.6
O=C1COc2cc(S(=O)(=O)CCC(=O)N3CCCCCC3)ccc2N1 | 5.1* | -0.1 | 7.9 | 4.2 | 0.8 | -3.4
Cc1ccc(NC(=O)/C(=C/c2ccc3c(c2)OCO3)NC(=O)c2ccccc2Br)c(C)c1 | -1.1 | -0.6 | 4.7 | 2.5 | · | ·
Cc1cc(NC(=O)Cc2ccc(-c3ccccc3)cc2)ccc1N1CCCC1=O | 1.6 | 0.0 | 8.1 | 10.9 | · | ·
Cc1cccc(-c2nc(CS(=O)CC(=O)N3CCCC3)c(C)o2)c1 (stereo unspecified) | 8.2* | 0.1 | 13.6 | 7.4 | -1.8 | -12.6
Cc1ccc(-n2c(SCC(=O)N3CCCC3)nc3c(sc(=S)n3-c3ccccc3C)c2=O)cc1 | -0.2 | 0.3 | 39.4 | 2.9 | · | ·
N#Cc1ccccc1OCC(=O)N1CCOCC1 | 5.5* | 0.0 | 9.3 | 4.8 | -0.3 | 1.8
COc1ccc(NC(=O)CSc2nnc(-c3c[nH]c4ccccc34)n2C)c(OC)c1 | 0.1 | 0.2 | -3.0 | 7.8 | · | ·
Cc1cc(C)nc(NNS(=O)(=O)c2ccc(Cl)cc2)n1 | 5.9* | -0.1 | 4.0 | 0.3 | 1.5 | 6.8
COC(=O)C(NC(=O)Nc1sc2c(c1C#N)CCCC2)(Oc1ccc(F)cc1)C(F)(F)F (stereo unspecified) | -1.4 | -0.1 | 14.5 | -1.8 | · | ·
COCCOC(=O)C1=C(C)Nc2ncnn2C1c1cccc(OC)c1 (stereo unspecified) | 5.8* | -0.2 | 4.3 | 11.9 | -0.5 | -6.2
O=C(O)c1ccc2c(=O)[nH]c(CSc3nnc(Nc4ccccc4)s3)nc2c1 | 8.4* | 0.1 | 22.9 | 8.0 | 0.8 | 5.5
Cc1ccc(N2C(=O)/C(=C/c3ccc(-c4ccc(Cl)c(Cl)c4)o3)C=C2c2ccccc2)c(Br)c1 | 0.6 | 0.1 | -5.6 | 5.1 | · | ·
COc1ccc(NC(=O)c2sc3ccccc3c2Cl)c(OC)c1 | 1.6 | 0.0 | -5.5 | 4.7 | · | ·
SMILES | GPR151 ag | FBW7 act | MITF inh | TEAD-YAP block | GPR151 confirm | GPR119 counter
O=C(Oc1ccc(NS(=O)(=O)c2ccccc2)cc1Br)c1ccccc1 | -0.3 | -0.2 | 19.4 | 16.4 | · | ·
CC(CO)NC(=O)c1cc2ccccc2oc1=O (stereo unspecified) | 0.2 | -0.1 | -6.2 | -11.2 | · | ·
O=C(Nc1cccc(-c2nc3ccccc3s2)c1)C12CC3CC(CC(C3)C1)C2 | 5.5* | -0.2 | -12.9 | -5.4 | 0.6 | -0.5
COc1ccc(COC(=O)C2=C(C)NC(=O)NC2c2ccc(Cl)c(Cl)c2)cc1 (stereo unspecified) | -0.7 | 0.1 | 9.2 | 4.3 | · | ·
O=C(CN1CCN(Cc2cccc(Cl)c2)C1=O)NCc1ccccc1 | 0.5 | -0.1 | -5.5 | -8.3 | · | ·
COc1ccc(CCNc2ccnc(Nc3ccc(N4CCOCC4)cc3)n2)cc1 | 8.3* | -0.2 | 9.9 | 78.0* | 2.8 | 60.0*
Cc1nnc(SCC(=O)N2CCc3ccccc3C2)[nH]c1=O | 10.4* | -0.1 | -13.8 | -10.0 | -0.1 | 7.6
CCOc1ccc(/C=C2\SC(=S)N(C(CC)C(=O)O)C2=O)cc1 (stereo unspecified) | 6.0* | -0.4 | -10.3 | -5.6 | -0.4 | 6.3
O=C(Nc1nc(-c2ccc(S(=O)(=O)N3CCCCCC3)cc2)cs1)c1cccs1 | -0.3 | -0.1 | 4.7 | -1.0 | · | ·
Cc1cc(NC(=O)COC(=O)CC2CCCCC2)no1 | 5.0* | 0.2 | 15.8 | -2.7 | 0.7 | 5.1
CC(C)CN1CCN(Cc2nc3ccccc3n2C)CC1CCO (stereo unspecified) | 1.7 | -0.1 | -0.7 | 2.4 | · | ·
FC(F)(F)Oc1cccc(-c2cnc(N3CCOCC3)c3nccn23)c1 | -1.0 | 0.6 | 13.3 | 12.6 | · | ·
O=C(CN1CCN(c2ccc(F)cc2)CC1)Nc1ccc(Cl)c(C(F)(F)F)c1 | 0.7 | 0.0 | -1.5 | 9.4 | · | ·
CN1CCN(C(=O)c2ccc(-c3nc4ccc(C(=O)NCCOc5ccccc5)cc4s3)cc2)CC1 | 5.3* | 0.1 | -8.1 | -24.2 | 1.9 | 2.6
O=C(Nc1cccnc1)c1cc2n(n1)C(C(F)(F)F)CC(c1ccc(Cl)cc1)N2 (stereo unspecified) | 5.0* | -0.1 | -5.2 | -23.1 | 0.9 | 2.5
COc1cc2nc(Nc3ccccn3)nc(Nc3cc(OC)c(OC)c(OC)c3)c2cc1OC | 7.3* | -0.2 | 8.2 | 14.3 | 1.5 | 3.3
